Test results reported in PubChem BioAssay (NCATS).
Inconclusive results are not listed. The source made the active and inactive calls. Calls follow the shape of the dose curve; as a rule, active = well fitted cell-killing curve with a large enough effect; inconclusive = small, poorly fitted or top-dose-only effect, or effect the other way; inactive = flat fitted curve, though single readings scatter.

Tests used:
Assay in all cases: Primary qHTS to identify gynecologic anti-cancer compounds using libraries of approved drugs and bioactive compounds (AID 1345084); also: nearly all actives have a fitted effect of over 55% in size
C33A = conditions: Gynecologic cancer cell panel viability, ATPlite luminescence, 48 h; series mostly up to 57.5 µM
Summary of the method: (§1)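 Cells, 1,000 per well, plated 16 h, then exposed 48 h at 37 C to compounds. Viability by ATPlite luminescence after 15 min at room temperature.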

CAOV3 = conditions: Gynecologic cancer cell panel viability, ATPlite luminescence, 48 h; series mostly up to 57.5 µM
Summary of the method: as §1

CASKI = conditions: Gynecologic cancer cell panel viability, ATPlite luminescence, 48 h; series mostly up to 57.5 µM
Summary of the method: as §1

Es-2 = conditions: Gynecologic cancer cell panel viability, ATPlite luminescence, 48 h; series mostly up to 57.5 µM
Summary of the method: as §1

HeLa = conditions: Gynecologic cancer cell panel viability, ATPlite luminescence, 48 h; series mostly up to 57.5 µM
Summary of the method: as §1

Hek293T = conditions: Gynecologic cancer cell panel viability, ATPlite luminescence, 48 h, control line for the selectivity index; series mostly up to 57.5 µM
Summary of the method: as §1

JEG-3 = conditions: Gynecologic cancer cell panel viability, ATPlite luminescence, 48 h; series mostly up to 57.5 µM
Summary of the method: as §1

OV90 = conditions: Gynecologic cancer cell panel viability, ATPlite luminescence, 48 h; series mostly up to 57.5 µM
Summary of the method: as §1

PA-1 = conditions: Gynecologic cancer cell panel viability, ATPlite luminescence, 48 h; series mostly up to 57.5 µM
Summary of the method: as §1

SKOV3 = conditions: Gynecologic cancer cell panel viability, ATPlite luminescence, 48 h; series mostly up to 57.5 µM
Summary of the method: as §1

Tov-21-G = conditions: Gynecologic cancer cell panel viability, ATPlite luminescence, 48 h; series mostly up to 57.5 µM
Summary of the method: as §1

Tov112D = conditions: Gynecologic cancer cell panel viability, ATPlite luminescence, 48 h; series mostly up to 57.5 µM
Summary of the method: as §1
% is scaled to controls: 0 for no effect and ±100 for the full control effect.

COc1cc(Nc2nc3ccccc3nc2NS(=O)(=O)c2ccc(NC(=O)c3ccc(OC)c(C)c3)cc2)cc(OC)c1
inactive: Potency (C33A) | Potency (CAOV3) | Potency (CASKI) | Potency (Es-2) | Potency (HeLa) | Potency (Hek293T) | Potency (JEG-3) | Potency (OV90) | Potency (PA-1) | Potency (SKOV3) | Potency (Tov-21-G) | Potency (Tov112D)

C[C@@H]1O[C@@H](O[C@H]2[C@H](O)[C@@H](O[C@@H]3O[C@H](CO)[C@@H](O)[C@H](O[C@@H]4O[C@H](CO)[C@@H](O)[C@H](O)[C@H]4O)[C@H]3O)[C@H](O[C@H]3CC[C@@]4(C)C(=CC[C@@H]5C4CC[C@@]4(C)C5C[C@@H]5OC6(CC[C@@](C)(CO[C@@H]7O[C@H](CO)[C@@H](O)[C@H](O)[C@H]7O)O6)[C@@H](C)[C@@H]54)C3)O[C@@H]2CO)[C@H](O)[C@H](O)[C@H]1O (some centres undefined)
inactive: activity change, negative = cytotoxicity (C33A) 0.269% [at 6.55 µM] | activity change, negative = cytotoxicity (CAOV3) -0.0617% [at 6.55 µM] | activity change, negative = cytotoxicity (CASKI) -1.1% [at 6.55 µM] | activity change, negative = cytotoxicity (Es-2) -0.893% [at 6.55 µM] | activity change, negative = cytotoxicity (HeLa) -3.62% [at 6.55 µM] | activity change, negative = cytotoxicity (Hek293T) 9.02% [at 6.55 µM] | activity change, negative = cytotoxicity (JEG-3) -5.56% [at 6.55 µM] | activity change, negative = cytotoxicity (OV90) 1.28% [at 6.55 µM] | activity change, negative = cytotoxicity (PA-1) -4.89% [at 6.55 µM] | activity change, negative = cytotoxicity (SKOV3) 5.85% [at 6.55 µM] | activity change, negative = cytotoxicity (Tov-21-G) -2.15% [at 6.55 µM] | activity change, negative = cytotoxicity (Tov112D) -2.67% [at 6.55 µM]

C[C@@H]1O[C@@H](O[C@@H]2[C@@H](O[C@@H]3O[C@@H](C)[C@H](O[C@@H]4OC[C@H](O)[C@H](O[C@@H]5OC[C@@H](O)[C@H](O)[C@H]5O)[C@H]4O)[C@@H](O[C@@H]4OC[C@](O)(CO)[C@H]4O)[C@H]3O)[C@H](OC(=O)[C@]34CCC(C)(C)C[C@H]3C3=CCC5[C@@]6(C)C[C@H](O)[C@H](O[C@@H]7O[C@H](CO[C@@H]8OC[C@H](O)[C@H](O)[C@H]8O)[C@@H](O)[C@H](O)[C@H]7O)C(C)(C)C6CC[C@@]5(C)[C@]3(C)C[C@H]4O)OC[C@H]2O)[C@H](O)[C@H](O)[C@H]1O (some centres undefined)
inactive: activity change, negative = cytotoxicity (C33A) -0.354% [at 6.55 µM] | activity change, negative = cytotoxicity (CAOV3) 6.96% [at 6.55 µM] | activity change, negative = cytotoxicity (CASKI) -5.17% [at 6.55 µM] | activity change, negative = cytotoxicity (Es-2) 0.628% [at 6.55 µM] | activity change, negative = cytotoxicity (HeLa) 4.56% [at 6.55 µM] | activity change, negative = cytotoxicity (Hek293T) -4.92% [at 6.55 µM] | activity change, negative = cytotoxicity (JEG-3) -6.81% [at 6.55 µM] | activity change, negative = cytotoxicity (OV90) 10.7% [at 6.55 µM] | activity change, negative = cytotoxicity (PA-1) 18.2% [at 6.55 µM] | activity change, negative = cytotoxicity (SKOV3) 4.47% [at 6.55 µM] | activity change, negative = cytotoxicity (Tov-21-G) -2.27% [at 6.55 µM] | activity change, negative = cytotoxicity (Tov112D) 7.07% [at 6.55 µM]

O=C(O)/C=C/c1cc2c(cc1O[C@@H]1O[C@H](CO)[C@@H](O)[C@H](O)[C@H]1O)OCO2
inactive: Potency (C33A) | Potency (CAOV3) | Potency (CASKI) | Potency (Es-2) | Potency (HeLa) | Potency (Hek293T) | Potency (JEG-3) | Potency (OV90) | Potency (PA-1) | Potency (SKOV3) | Potency (Tov-21-G) | Potency (Tov112D)

CC(C)/C=C1\NC(=O)C(C(C)C)n2c1nc1c(c2=O)C=CC=CO1 (centres undefined)
inactive: Potency (C33A) | Potency (CAOV3) | Potency (CASKI) | Potency (Es-2) | Potency (HeLa) | Potency (Hek293T) | Potency (JEG-3) | Potency (OV90) | Potency (PA-1) | Potency (SKOV3) | Potency (Tov-21-G) | Potency (Tov112D)

CC1(C=O)CC[C@]2(C(=O)O[C@@H]3O[C@H](CO)[C@@H](O)[C@H](O)[C@H]3O)CC[C@]3(C)C(=CCC4[C@@]5(C)C[C@H](O)[C@H](O[C@@H]6OC[C@@H](O)[C@H](O)[C@H]6O)[C@@](C)(CO)C5CC[C@]43C)C2C1 (some centres undefined)
inactive: activity change, negative = cytotoxicity (C33A) -2.32% [at 11.6 µM] | activity change, negative = cytotoxicity (CAOV3) -2.27% [at 11.6 µM] | activity change, negative = cytotoxicity (CASKI) 0.835% [at 11.6 µM] | activity change, negative = cytotoxicity (Es-2) -7.22% [at 11.6 µM] | activity change, negative = cytotoxicity (HeLa) -5.1% [at 11.6 µM] | activity change, negative = cytotoxicity (Hek293T) -2.72% [at 11.6 µM] | activity change, negative = cytotoxicity (JEG-3) 12.1% [at 11.6 µM] | activity change, negative = cytotoxicity (OV90) 9.96% [at 11.6 µM] | activity change, negative = cytotoxicity (PA-1) -2% [at 11.6 µM] | activity change, negative = cytotoxicity (SKOV3) 1.41% [at 11.6 µM] | activity change, negative = cytotoxicity (Tov-21-G) -1.76% [at 11.6 µM] | activity change, negative = cytotoxicity (Tov112D) -0.249% [at 11.6 µM]

COc1c(C)c(OCC(O)C(C)(C)O)cc2c1COC2=O (centres undefined)
inactive: Potency (C33A) | Potency (CAOV3) | Potency (CASKI) | Potency (Es-2) | Potency (HeLa) | Potency (Hek293T) | Potency (JEG-3) | Potency (OV90) | Potency (PA-1) | Potency (SKOV3) | Potency (Tov-21-G) | Potency (Tov112D)

O=C(Nc1ccc(-c2ccncc2)cc1)N[C@H](CO)c1ccccc1
inactive: Potency (C33A) | Potency (CAOV3) | Potency (CASKI) | Potency (Es-2) | Potency (HeLa) | Potency (Hek293T) | Potency (JEG-3) | Potency (OV90) | Potency (PA-1) | Potency (SKOV3) | Potency (Tov-21-G) | Potency (Tov112D)

CC(=O)c1c(O)cc(O[C@@H]2O[C@H](CO)[C@@H](O)[C@H](O)[C@H]2O)cc1O
inactive: Potency (C33A) | Potency (CAOV3) | Potency (CASKI) | Potency (Es-2) | Potency (HeLa) | Potency (Hek293T) | Potency (JEG-3) | Potency (OV90) | Potency (PA-1) | Potency (SKOV3) | Potency (Tov-21-G) | Potency (Tov112D)

C[C@H]1CC[C@@]2(OC1)O[C@H]1CC3C4CC[C@H]5C[C@@H](O)[C@H](O)C[C@]5(C)C4=CC(=O)[C@]3(C)[C@H]1[C@@H]2C (some centres undefined)
inactive: Potency (C33A) | Potency (CAOV3) | Potency (CASKI) | Potency (Es-2) | Potency (HeLa) | Potency (Hek293T) | Potency (JEG-3) | Potency (OV90) | Potency (PA-1) | Potency (SKOV3) | Potency (Tov-21-G) | Potency (Tov112D)

C[C@@H]([C@@H](O)c1ccc(O)cc1)N1CCC(O)(c2ccccc2)CC1
inactive: Potency (C33A) | Potency (CAOV3) | Potency (CASKI) | Potency (Es-2) | Potency (HeLa) | Potency (Hek293T) | Potency (JEG-3) | Potency (OV90) | Potency (PA-1) | Potency (SKOV3) | Potency (Tov-21-G) | Potency (Tov112D)

O=C(/C=C/c1ccccc1)OC[C@]12O[C@H]1[C@@H](O)[C@@H]1C=CO[C@@H](O[C@@H]3O[C@H](CO)[C@@H](O)[C@H](O)[C@H]3O)[C@@H]12
inactive: Potency (C33A) | Potency (CAOV3) | Potency (CASKI) | Potency (Es-2) | Potency (HeLa) | Potency (Hek293T) | Potency (JEG-3) | Potency (OV90) | Potency (PA-1) | Potency (SKOV3) | Potency (Tov-21-G) | Potency (Tov112D)
